Results: publication PMC10726135, “HNF4α isoforms regulate the circadian balance between carbohydrate and lipid metabolism in the liver”
In all, about 18,000 sequences were measured (“log2 normalized intensity”: median about 0.36, highest 2% from about 7.3 on). For the sample, the highest values were picked, then their nearest neighbours and some sequences at random.

What follows are sequences tested against T1, HNF4alpha8 (COS-7 nuclear extract) (Homo sapiens, UniProt P41235-5 1-452) (assay: protein-binding microarray; COS-7 nuclear extract on double-stranded Agilent 4x180k PBM; binding buffer, salt, pH and temperature not given in the material; high values mean tight binding). Conditions: chain copies: 2; label: 3' end of strand 1 on the slide; dsDNA, one strand shown.
T1 sequence: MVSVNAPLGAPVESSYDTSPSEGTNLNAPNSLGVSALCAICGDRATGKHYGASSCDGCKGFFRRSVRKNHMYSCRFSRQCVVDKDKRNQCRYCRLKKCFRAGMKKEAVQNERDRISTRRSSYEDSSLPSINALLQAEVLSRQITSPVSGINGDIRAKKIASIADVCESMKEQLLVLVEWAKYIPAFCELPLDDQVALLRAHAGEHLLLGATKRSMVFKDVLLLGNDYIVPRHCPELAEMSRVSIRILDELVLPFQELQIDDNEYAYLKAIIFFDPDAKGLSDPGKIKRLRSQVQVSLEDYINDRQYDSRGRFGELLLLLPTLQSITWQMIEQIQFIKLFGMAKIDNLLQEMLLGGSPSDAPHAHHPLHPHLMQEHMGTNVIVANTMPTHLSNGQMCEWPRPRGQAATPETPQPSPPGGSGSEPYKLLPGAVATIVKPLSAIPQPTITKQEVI
How it was run: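 COS-7 cells were transiently transfected by CaPO4 with an expression vector for a human HNF4α isoform, and nuclear extracts were prepared from them. The extracts were applied to a custom Agilent SurePrint G3 4x180k array of double-stranded ~60-nt oligonucleotides, with ~44,000 test sequences spotted in quadruplicate. An Agilent G2565CA scanner imaged bound HNF4α at 2-µm resolution. Binding signal is the background-corrected, normalized gProcessedSignal from Agilent software.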

Row | Sequence | binding signal [log2 normalized intensity]
1 | GTATGTTCTTAAGATAAGGACTGTTGGACCGCCTAGGGAGATTAGAGTATCGGTCGA | 4.24
2 | ACCCATGTTTGCCCTTGATAAGAGCTGCTCGCCTAGGGAGATTAGAGTATCGGTCGA | 0.685
3 | TTAACACAAGTTATTACCGTGATGTTCGTTGCCTAGGGAGATTAGAGTATCGGTCGA | 1.14
4 | CACTGTCTCAGGGTCCACATTCCAGGAATAGCCTAGGGAGATTAGAGTATCGGTCGA | 2.44
5 | GAGGAAAACCAGCTCAGTGGAAATTGTCCTGCCTAGGGAGATTAGAGTATCGGTCGA | 0.989
6 | TCCAACCTGTTCTTTTGAGCTGTGGTTAAGGCCTAGGGAGATTAGAGTATCGGTCGA | 1.73
7 | TCTGACCAGGCTGATTTAGCTATTTGACCTGCCTAGGGAGATTAGAGTATCGGTCGA | 4.7
8 | CTCCTGTTTGTATTCCTTGTCCTTGACCCTGCCTAGGGAGATTAGAGTATCGGTCGA | 4.96
9 | ACAGTTCTGATACATTGGACAACTGTACTTGCCTAGGGAGATTAGAGTATCGGTCGA | 2.21
10 | AACACAGGTGACCTTTGCTCCGGTTCCCAAGCCTAGGGAGATTAGAGTATCGGTCGA | 7.12
11 | ATATGAAAGAGCCATGGACTGCTGACCTTTGCCTAGGGAGATTAGAGTATCGGTCGA | 7.13
12 | GGCGCCGCTCTGAGTGACCTTTCACCCGCGGCCTAGGGAGATTAGAGTATCGGTCGA | 7.77
13 | CACTGGCTCTGGGGTCAAAGTCCCCTGAGCGCCTAGGGAGATTAGAGTATCGGTCGA | 7.66
14 | ATCCCCCACACCGAGATAGTAGAGATAGTGGCCTAGGGAGATTAGAGTATCGGTCGA | 2.5
15 | GGGATGGACTTTGGCCCTCAGCCCAATGTGGCCTAGGGAGATTAGAGTATCGGTCGA | 7.1
16 | AAACAGAGGCTGAAATGGTTACAAAGGTCAGCCTAGGGAGATTAGAGTATCGGTCGA | 5.42
17 | GGGTCATGCTGGTCTCCTTGCCCCACCCCCGCCTAGGGAGATTAGAGTATCGGTCGA | 5.73
18 | GAAGGAGAGAGAGGGAGAGTGGCCTTTGGAGCCTAGGGAGATTAGAGTATCGGTCGA | 4.12
19 | CAGGTGGGAGGGGTGGACTTTGGCTTTTCCGCCTAGGGAGATTAGAGTATCGGTCGA | 6.31
20 | GTGCTATCTCAGCTCACTGTAACCTTTGCCGCCTAGGGAGATTAGAGTATCGGTCGA | 4.68
21 | GAGGCTTTGAGTCATTGAGGCTTTGCCTTAGCCTAGGGAGATTAGAGTATCGGTCGA | -0.699
22 | CTACAGGGTATGAATTTAACCTTTGCTCTCGCCTAGGGAGATTAGAGTATCGGTCGA | 7.57

Row | Sequence | binding signal [log2 normalized intensity]
23 | CCACTGGTGTAAGCTCTGGAGTCCAAAGGTGCCTAGGGAGATTAGAGTATCGGTCGA | 4.54
24 | TATCAGTGTTGACCTCTGGACCTCATCTTCGCCTAGGGAGATTAGAGTATCGGTCGA | 6.23
25 | CTCAAGTGACCTTTGACCTCTGGCCTTTGCGCCTAGGGAGATTAGAGTATCGGTCGA | 10.3
26 | GTACTTTGTACATGGGAATAGACATTCCAGGCCTAGGGAGATTAGAGTATCGGTCGA | 1.99
27 | AAACAGACCTCTCTCTCCCCAGACAGCCACGCCTAGGGAGATTAGAGTATCGGTCGA | 2.71
28 | TTTCAACATTTAACTTAACCACTCAATCAGGCCTAGGGAGATTAGAGTATCGGTCGA | -0.86
29 | AAAAGTGACCTTTGCTCCAGTTCCCAATAAGCCTAGGGAGATTAGAGTATCGGTCGA | 7.02
30 | TAGATAAGAGCTGAGGAAGTGCTGACCTTTGCCTAGGGAGATTAGAGTATCGGTCGA | 6.57
31 | CTGCAGATTGACTCAGGCATTCTGACCTTTGCCTAGGGAGATTAGAGTATCGGTCGA | 7.32
32 | ATGTGGTATTAACATGTAAATATGACCTTTGCCTAGGGAGATTAGAGTATCGGTCGA | 8.01
33 | TGTGCTGCCCCCGATAGCACTATTAGTCTTGCCTAGGGAGATTAGAGTATCGGTCGA | 3.06
34 | CAAGTTGCAGGGATGGACTTTAATCTCCAAGCCTAGGGAGATTAGAGTATCGGTCGA | 5.83
35 | CCGCAGCGCTGGTGGCTGCAAGGTTTGTGTGCCTAGGGAGATTAGAGTATCGGTCGA | 0.472
36 | TCAGAAACAGGAATTCAAAGGTGCAAAGGTGCCTAGGGAGATTAGAGTATCGGTCGA | 2.84
37 | CACCTTCTTCCTAGGCAATCCCATGACCTTGCCTAGGGAGATTAGAGTATCGGTCGA | 3.52
38 | CCTTTGCACCAGAGATAATATGCTTACTTAGCCTAGGGAGATTAGAGTATCGGTCGA | 0.614
39 | AATAGCCCCAAATTCCTTTCAAACTGTATTGCCTAGGGAGATTAGAGTATCGGTCGA | 1.37
40 | TTAGGGGTTAGGGTTAGGGTTAGGGTTACGGCCTAGGGAGATTAGAGTATCGGTCGA | 1.17
41 | AAGGTTGGTTTTTGGAGACAGGAGTAGTCAGCCTAGGGAGATTAGAGTATCGGTCGA | 0.982
42 | CATCTTTGAGCTGGATGACCTTTGTCCTGGGCCTAGGGAGATTAGAGTATCGGTCGA | 9.19
43 | TTCCCTACCCCCTGGGAGTAACCTGCTTGTGCCTAGGGAGATTAGAGTATCGGTCGA | 2.25
44 | ACTGCCATTGATAATTCAGTTTCATTGCACGCCTAGGGAGATTAGAGTATCGGTCGA | -0.131

Row | Sequence | binding signal [log2 normalized intensity]
45 | ATTTGACCCTTGGCCAGGTGCAGTGGCTCAGCCTAGGGAGATTAGAGTATCGGTCGA | 3.54
46 | TGATAAAGGGGGCAAAGGGCATGGGCAGCTGCCTAGGGAGATTAGAGTATCGGTCGA | 4.41
47 | GGGGAGGTGGGAAAAGAAATGTAGTGACAGGCCTAGGGAGATTAGAGTATCGGTCGA | -0.392
48 | CTTGGCTGTGTCCCTTGACCAAAGGTCACTGCCTAGGGAGATTAGAGTATCGGTCGA | 7.67
49 | GTTTACTCATGTGGTCCTAAGACTGACCTTGCCTAGGGAGATTAGAGTATCGGTCGA | 4.61
50 | CATCTGGGCAAGGTGTCAACCTTCATTCTCGCCTAGGGAGATTAGAGTATCGGTCGA | 0.575
51 | CTTTAACGACCTTTGGACTTGAATTATCCTGCCTAGGGAGATTAGAGTATCGGTCGA | 8.83
52 | GAATGTTGAACCTTTCTTTGTCTTTGCAATGCCTAGGGAGATTAGAGTATCGGTCGA | 1.98
53 | TAAGATTCTGGTCAAAGGTCAATGAAGCTCGCCTAGGGAGATTAGAGTATCGGTCGA | 6.64
54 | TTTTCCTTTGTTGGTTTTGCCCGAGGTCTGGCCTAGGGAGATTAGAGTATCGGTCGA | 1.89
55 | ATGAGATACCCATTCACATGACCTTTGTCCGCCTAGGGAGATTAGAGTATCGGTCGA | 8.96
56 | GACCTTTGACCTTTATACCTGTACGTTACTGCCTAGGGAGATTAGAGTATCGGTCGA | 7.64
57 | AACTATGCAGTGTCCATGGTGACCATGTGAGCCTAGGGAGATTAGAGTATCGGTCGA | 1.71
58 | AAGATTTATCAGGTCTTTCTTTCAGAACAGGCCTAGGGAGATTAGAGTATCGGTCGA | 0.553
59 | CTTCCACCCACTTTATCTTCTATAGGAATTGCCTAGGGAGATTAGAGTATCGGTCGA | 0.738
60 | GATCCACGGAGAATGTAGACCTTTACCACCGCCTAGGGAGATTAGAGTATCGGTCGA | 2.35
61 | GCATGGAATGACTTTGGGGAAATGACCTTTGCCTAGGGAGATTAGAGTATCGGTCGA | 7.96
62 | TTTCATTCCACTGACTTGCAACCTTTGCCCGCCTAGGGAGATTAGAGTATCGGTCGA | 7.51
63 | CTGACAAGTATCTCGGTCAAACCTTTGACCGCCTAGGGAGATTAGAGTATCGGTCGA | 6.35
64 | AAAGGTCACCAGTGAGCCAAGGTACCCTGGGCCTAGGGAGATTAGAGTATCGGTCGA | 1.29
65 | TCTCGGTCAAACCTTTGACCCTTTATAATCGCCTAGGGAGATTAGAGTATCGGTCGA | 6.91
66 | CTGACCTCAAGTGACCTTTGACCTCTGGCCGCCTAGGGAGATTAGAGTATCGGTCGA | 11.2

Row | Sequence | binding signal [log2 normalized intensity]
67 | ATTGGCTTGGCTGTGTCCCTTGACCAAAGGGCCTAGGGAGATTAGAGTATCGGTCGA | 2.62
68 | CTTAGAATCGAATTGTGAAACTCAGAATCAGCCTAGGGAGATTAGAGTATCGGTCGA | -0.796
69 | GCCAAAGGTCAGAGTTGAACCCTTGGGGCTGCCTAGGGAGATTAGAGTATCGGTCGA | 4.38
70 | ATCAGAGCAAAGTTCAATTTCCAACAAATGGCCTAGGGAGATTAGAGTATCGGTCGA | 3.74
71 | CTCAACCTCCCCCTGGGGACAGGTGTTAATGCCTAGGGAGATTAGAGTATCGGTCGA | 2.27
72 | GTAGGGCAGAGGCCAGTTTGATCACAAGACGCCTAGGGAGATTAGAGTATCGGTCGA | -0.285
73 | CTGTACACTTACAAGTGTACAAAGGTCACTGCCTAGGGAGATTAGAGTATCGGTCGA | 8.53
74 | TCAGGGGTCAATGTGCACATTCGAAGTTTTGCCTAGGGAGATTAGAGTATCGGTCGA | 4.86
75 | GGACTTTGGCCTTACTTGGCCTGTTTGCTGGCCTAGGGAGATTAGAGTATCGGTCGA | 5.89
76 | CACAGTGTTATTTGCTGAGGTGGGGGAGGTGCCTAGGGAGATTAGAGTATCGGTCGA | 0.772
77 | CTTGGACTTTAACCTTTAGATTACTAGGAAGCCTAGGGAGATTAGAGTATCGGTCGA | 6.61
78 | ACCTTTGTCCTCATTGAGCCCTCCCCTTGTGCCTAGGGAGATTAGAGTATCGGTCGA | 4.38
79 | AATCAACCTTTGATCGTTTGCATGCAGGGCGCCTAGGGAGATTAGAGTATCGGTCGA | 3.98
80 | AAAACCATTGCAAATTGGATGTTGAACCTCGCCTAGGGAGATTAGAGTATCGGTCGA | 4.51
81 | AGATGGGGTGAACTTTGGACCACATATAGAGCCTAGGGAGATTAGAGTATCGGTCGA | 7.98
82 | TCTTTGATTAGGAAAGGGAACTCCCTGACCGCCTAGGGAGATTAGAGTATCGGTCGA | 0.445
83 | TGCTTCCAAGTTATGCAGACCTTTGCCCTTGCCTAGGGAGATTAGAGTATCGGTCGA | 7.7
84 | TCCTGATCTTTGACCTGGAGCATGACCCTTGCCTAGGGAGATTAGAGTATCGGTCGA | 5.6
85 | ACACTGGGCTAGAGGTCTTAATCTTTTTACGCCTAGGGAGATTAGAGTATCGGTCGA | 1.15
